High-throughput results deposited in PubChem BioAssay by National Center for Advancing Translational Sciences (NCATS).
VP16 counter: inhibits Gal4-VP16 luciferase reporter, ROR gamma counter-screen. hit rate 3.5% among 310,000. AID 2546. Potency, µM (series often up to 53.6 µM), for the others: top-dose activity, negative = inhibition, actives largely listed as inhibitors. Drosophila S2 Gal4-VP16 UAS-luciferase, luminescence, 20 h;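 note: Gal4-VP16 expression switched on by copper sulfate through the metallothionein promoter; % is set by controls: 0 for no effect and ±100 for the full control effect; nearly all actives have a fitted effect of over 50% in size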
HepG2 viability: counter-screen for TGF-b inhibitors: cytotoxicity in HepG2 cells | HepG2 CAGA-GFP viability, ATP luminescence, 18 h | Potency, µM (top dose mostly 46.1 µM), inactives show at the highest dose activity change, negative = cytotoxicity, most hits filed as cytotoxic | hit rate 0.76% among 410,000 | AID 588856
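CellTiter-Glo luminescence gave cytotoxicity after 18 hours at 37 degrees C. The cells were HepG2 CAGA-GFP in 1% FBS DMEM, stimulated with 500 pg/mL TGF-beta after compound addition. %Activity was normalised to no-cell wells (complete cell-killing) and DMSO (no toxicity), and curves were fitted and classified.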
RORg inh: blocks mouse ROR gamma transcriptional activity | P51450 | Drosophila S2 Gal4-RORgamma UAS-luciferase reporter, 20 h | Potency, µM (highest dose often 53.6 µM), without a hit: top-dose activity change, negative = inhibition, usual class: inhibitors | hit rate 5.4% among 310,000 | AID 2551; note: % is set by controls: 0 for no effect and ±100 for the full control effect; nearly all actives have a fitted effect of over 60% in size
Target sequence (P51450 whole entry, looked up, the tested form may be a part): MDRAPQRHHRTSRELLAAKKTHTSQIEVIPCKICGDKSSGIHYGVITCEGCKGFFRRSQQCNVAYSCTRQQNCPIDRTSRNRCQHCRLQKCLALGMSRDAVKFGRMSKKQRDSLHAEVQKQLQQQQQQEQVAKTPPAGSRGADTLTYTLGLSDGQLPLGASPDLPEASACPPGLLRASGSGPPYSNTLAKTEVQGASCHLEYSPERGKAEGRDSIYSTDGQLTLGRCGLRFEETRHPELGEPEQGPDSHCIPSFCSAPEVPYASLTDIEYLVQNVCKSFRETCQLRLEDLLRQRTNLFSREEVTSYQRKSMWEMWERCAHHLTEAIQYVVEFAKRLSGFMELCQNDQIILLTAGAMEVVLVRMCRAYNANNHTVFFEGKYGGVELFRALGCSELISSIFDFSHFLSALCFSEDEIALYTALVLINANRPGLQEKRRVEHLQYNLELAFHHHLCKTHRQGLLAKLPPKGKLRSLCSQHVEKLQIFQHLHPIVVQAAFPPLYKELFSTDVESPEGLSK
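Luciferase reporter read in Schneider cells carrying Gal4-RORγ (mouse) and UAS-Photinus luciferase; cells given compound 1 h before 700 uM copper sulfate induction, then incubated 20 h at ambient temperature.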
ATXN2 expr inh: reduces ATXN2 reporter expression in HEK-293 cells | HEK-293 ATXN2-luciferase reporter, luminescence, 24 h | Potency, µM (highest dose often 57 µM), without a hit: at the top dose activity change, negative = inhibition, most hits filed as inhibitors | hit rate 0.72% among 360,000 | AID 1745845; note: % is set by controls: 0 for no effect and ±100 for the full control effect; nearly all actives have a fitted effect of over 55% in size
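qHTS (up to 57 uM final) was run with 24 h compound exposure of reporter cells at 37 °C. Each well was multiplexed: SteadyGlo luminescence measured ATXN2-luciferase expression after a fluorogenic Gly-Phe-AFC viability readout (25 uM final).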
S2 tox: cell viability loss in ATXN counter-screen; S2 cells (HEK-293 line with an ATXN2-luciferase reporter) viability, CellTiter-Fluor protease fluorescence, 24 h; Potency, µM (doses to about 56.7 µM), actives largely listed as cytotoxic; AID 651635; hit rate 0.49% among 400,000; note: nearly all actives have a fitted effect of over 40% in size
TGFb SMAD3 inh: inhibitors of TGF-b signaling. Potency, µM (titrated, usually from 46.1 µM), without a hit: top-dose activity, negative = inhibition, most hits filed as inhibitors. hit rate 1.2% among 410,000. HepG2 CAGA-GFP TGF-b/SMAD3 reporter, GFP fluorescence, 18 h; TGF-beta stimulated, 500 pg/mL final; note: % is set by controls: 0 for no effect and ±100 for the full control effect; nearly all actives have a fitted effect of over 65% in size
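TGF-beta reporter screen: HEPG2 CAGA-GFP, 1% FBS, 500 pg/mL TGF-beta final, 18 h; per-cell GFP summed per well; curves fitted and categorized by class.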
The depositor's hits bear a star; i = inactive; ? = inconclusive; / = no result given; ! = repeats disagree; [ ] = dose if it differs, or a comment. Shown are actives, neighbours in structure and some others; about 6.1% of the full set was active somewhere. Calls come from the whole dose curve; as a rule, active = well fitted curve in the direction sought with a large enough effect; inconclusive = small, poorly fitted or top-dose-only effect, or another doubt; inactive = no such curve, though single readings can be large; an effect the other way counts as inactive or inconclusive. Potency is the fitted concentration of half-maximal effect.

SMILES	VP16 counter	HepG2 viability	RORg inh	ATXN2 expr inh	S2 tox	TGFb SMAD3 inh
N/C(=N\OC(=O)COc1ccc(Cl)cc1Cl)c1ccccn1	?	-39%	10µM*	/	i	?
C/C(=N\NC(=O)C(c1ccccc1)c1ccccc1)c1ccccn1	1.6µM*	-13%	0.63µM*	3.5µM*	6.3µM*	?
COc1ccc(S(=O)(=O)c2c(Nc3c(C)cccc3C)sc(C(=O)c3ccc4c(c3)OCO4)c2N)cc1	/	4%	/	-7%	i	-21%
Brc1ccc(-n2cc(-c3ccccc3)c3c(NN4CCOCC4)ncnc32)cc1	?	-4%	6.3µM*	-30%	i	-6%
Cc1cc(=O)oc2c(C(=O)/C=C/c3ccccc3)c(O)ccc12	-21%	5%	-1%	1%	i	2%
CCn1c(-c2ccccc2F)nc2cc(C(=O)NCC3CCOCC3)cc(NC(C)=O)c21	/	/	/	/	i	/
COc1ccc(N2CC(NC(=O)C3CC3)CC2=O)cc1 (configuration not stated)	/	6%	/	/	/	6%
O=C(NCCCN1CCCC1)c1cc2c(Cl)nc3ccccc3c2s1	-23%	-24%	-37%	?	?	-16%
Cc1ccccc1-c1noc(N)c1C#N	?	3%	5.6µM*	34%	i	-13%
CCCCn1nnnc1C(c1cc2ccccc2o1)N1CCN(c2ccccc2F)CC1 (configuration not stated)	/	/	/	6%	i	/
CCCN(CCC)CCNC(=O)CN1C(=O)COc2ccc(S(=O)(=O)N3CCC(C)CC3)cc21	/	1%	/	9%	?	-8%
CCOC(=O)Cc1c(C)nc2c(-c3ccccc3)c[nH]n2c1=O	-7%[0.365 µM]	-17%	7.9µM*	-15%	i	1%
S=C(NCc1ccccc1)NNc1ccccc1	3.2µM*	-3%	1.4µM*	-6%	i	?
COCCNC(=S)NC1CC2CCCC(C1)N2Cc1cccs1 (configuration not stated)	-1%	14%	?	-3%	i	0%
CCc1ccc(S(=O)(=O)c2nnn3c2nc(Nc2cc(OC)ccc2OC)c2sccc23)cc1	/	4%	/	/	/	93%
CCC(=O)c1cc(F)c(N2CCN(C(=O)Cc3ccccc3)CC2)cc1C	13µM*	-18%	11%	-20%	i	4%
Cc1ccc(Nc2nc(-c3c(C)nc4ncccn34)cs2)cc1	-6%	-19%	?	13%	?	?
CCC(=O)NC(c1ccc(C)cc1)c1cc(Cl)c2cccnc2c1O (configuration not stated)	/	2%	/	?	?	?
CC1CCN(S(=O)(=O)c2ccc(C(=O)Nc3nnc(-c4ccncc4)o3)cc2)CC1	4µM*	-24%	1.1µM*	?	i	-18%
O=C1CC(c2ccc3c(c2)OCO3)c2cc3c(cc2N1)OCCO3 (configuration not stated)	-9%	-14%	18%	-14%	i	-9%
CN1CCc2c(sc(NC(=O)c3cc4cc([N+](=O)[O-])ccc4s3)c2C(N)=O)C1	3.2µM*	/	5.6µM*	/	/	/
CCc1nc(SCC(=O)O)c2c3c(sc2n1)COC(C)(C)C3	1%	-13%	29%	-13%	i	-1%
O=C(O)c1cccc(NC2=C(Cl)C(=O)c3ccccc3C2=O)c1	?	-86%	11µM*	?	25µM*	?
COC(=O)c1cn(-c2ccccc2)nc1-c1ccc(OC)cc1	-16%	-30%	36%	/	i	-2%
CN1CCN(C(=O)/C=C/c2ccccc2)CC1	2%	-4%	6%	16%	i	6%
CCOc1ccccc1N1CC(c2nc3ccccc3n2CCOc2ccccc2)CC1=O (configuration not stated)	/	-45%	/	0%	?	?
Cc1ccc(-c2ccc(=O)n(CC(=O)Nc3ccc(C)cc3Cl)n2)cc1	/	-31%	/	-20%	i	-34%
COc1ccc(NC(=S)NCc2ccc(F)cc2)cc1	?	-20%	7.9µM*	/	?	?
Cn1ncc(Cl)c1C(=O)Nc1nc2ccc(Cl)cc2s1	?	-30%	11µM*	69%	i	?
Brc1csc(CN2CCc3nc(Nc4ccccc4)ncc3C2)c1	/	-42%	/	-16%	?	13µM*
